Measured values from PubChem BioAssay AID489043 (National Center for Advancing Translational Sciences (NCATS), 2010).
Inconclusive results are not listed. Where a call stands in place of a potency, no number is given. The source made the active and inactive calls. Calls follow the shape of the dose curve; as a rule, active = well fitted activation curve with a large enough effect; inconclusive = small, poorly fitted or top-dose-only effect; inactive = flat fitted curve, though single readings scatter.

Biological target: Relaxin receptor 2 (Homo sapiens) (UniProt Q8WXD0)
Test: qHTS Assay for Agonists of the Relaxin Receptor RXFP1: RXFP2 Hit Validation; also: nearly all actives have a fitted effect of over 65% in size
Conditions: HEK293 RXFP2 cAMP TR-FRET, 30 min; series mostly up to 115 µM
Excerpt: NIH Chemical Genomics Center [NCGC] NIH Molecular Libraries Probe Production Centers Network [MLPCN] MLPCN Grant: R03 MH085705-01A1 Assay Submitter (PI): Alexander Agoulnik NCGC Assay Overview: The relaxin hormone is involved in the variety of biological functions in normal tissues and diseases. The role of relaxin is well-established in female reproduction and parturition, mammary gland and endometrial development, maintenance of myometrial quiescence during pregnancy. Relaxin signaling through its G protein-coupled receptor (GPCR) RXFP1 results in ECM remodeling through regulation of collagen deposition, cell invasiveness, proliferation and overall tissue homeostasis. […] Recombinant human relaxin (rhRlx) is currently being tested in clinical trials as a protective agent in congestive heart failure, in treating severe preeclampsia, and as an anti-fibrotic agent in systemic sclerosis. Upon relaxin binding RXFP1 activation leads to the activation of adenylate cyclase (AC) via Gs. cAMP will activate PKA, which phosphorylates many signaling proteins. Thus, detection of cAMP increase is an easy and reliable indication of relaxin receptor activation. To screen for agonists of the relaxin receptor, a HEK293T cell line stably transfected with RXFP1 was used. RXFP1 activation was assayed by changes in cAMP levels as detected with a time-resolved fluorescence energy transfer (TR-FRET) cAMP detection kit. This assay measures activation of a cell expressing RXFP2, another GPCR targeted by relaxin, to determine the selectivity of compounds for RXFP1.
NCGC Assay Protocol Summary: This is a cell-based assay for cAMP second messenger response to screen for agonists of the RXFP2 receptor. The assay was conducted in the presence of a PDE4 inhibitor (Ro 20174). The cells were lysed and the cAMP levels were measured with a TR-FRET cAMP kit. Presence of cAMP in the cell lysate disrupts binding between the cryptate-labeled anti-cAMP and d2-labeled cAMP pair, leading to a decrease in the TR-FRET signal. Data were normalized to the controls for basal activity (buffer only) and 100% activity (29 nM porcine relaxin). The EC50 values were determined from concentration-response data modeled with the standard Hill equation 1536-well assay protocol for the HEK293 RXFP2 cAMP assay: (1) Add 3 ul HEK293 RXFP2 cell culture. 2000 cells/well in DMEM/F12, 10% FBS, 1x Pen/Strep (dispensed offline with MultiDrop Combi). (2) Incubate 16-24 hr at 37C, 5% CO2. (3) Add 1 ul 400uM Ro20174 in DPBS, 0.05% BSA, 0.005% Tween 20. (3) Add 23 nl compounds in DMSO solution. Final concentration was 0.5 - 58 uM. (4) Incubate 30 min at 37C, 5% CO2. (5) Add 1 ul cAMP-d2 in lysis buffer (HTRF cAMP HiRange kit, CisBio). (6) Add 1 ul anti-cAMP antibody-cryptate in lysis buffer (HTRF cAMP HiRange kit, CisBio). (7) Incubate 30 min at room temperature. […] Keywords: relaxin, RXFP1, RXFP2, G-protein coupled receptor, cAMP, agonist, high throughput screening, MLSMR, MLSCN, NIH Roadmap, qHTS and NCGC
Potency is read from the fitted curve at half-maximal effect.

Chain of Relaxin receptor 2 (Homo sapiens) (Q8WXD0 whole entry, looked up): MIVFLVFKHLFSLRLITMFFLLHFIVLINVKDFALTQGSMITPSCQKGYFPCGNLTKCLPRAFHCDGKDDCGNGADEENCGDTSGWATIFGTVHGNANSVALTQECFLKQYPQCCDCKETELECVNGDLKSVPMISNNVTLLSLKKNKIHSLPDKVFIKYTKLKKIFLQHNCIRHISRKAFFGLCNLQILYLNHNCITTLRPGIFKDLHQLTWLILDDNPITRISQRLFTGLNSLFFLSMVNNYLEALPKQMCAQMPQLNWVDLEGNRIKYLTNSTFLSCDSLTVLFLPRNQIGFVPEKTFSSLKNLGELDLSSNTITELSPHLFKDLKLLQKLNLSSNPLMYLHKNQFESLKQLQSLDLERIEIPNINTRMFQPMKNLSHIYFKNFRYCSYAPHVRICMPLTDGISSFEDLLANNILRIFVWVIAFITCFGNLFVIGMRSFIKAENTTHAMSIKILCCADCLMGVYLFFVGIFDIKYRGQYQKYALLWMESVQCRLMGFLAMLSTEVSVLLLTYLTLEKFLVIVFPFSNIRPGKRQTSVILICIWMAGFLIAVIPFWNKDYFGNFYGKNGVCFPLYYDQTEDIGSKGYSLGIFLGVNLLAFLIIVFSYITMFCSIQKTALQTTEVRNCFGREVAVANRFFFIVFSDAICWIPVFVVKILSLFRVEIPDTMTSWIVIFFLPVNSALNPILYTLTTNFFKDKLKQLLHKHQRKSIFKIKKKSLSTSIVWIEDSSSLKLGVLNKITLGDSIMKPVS

SMILES	Potency
O=C(O)CNC(=O)c1ccccc1NC(=O)c1ccco1	inactive
Nc1ncnc2c1ncn2[C@@H]1O[C@H](COS(=O)(=O)O)[C@@H](O)[C@H]1O	12.3 µM (active)
Cc1cccc(NC(=O)c2ccccc2NC(=O)c2ccco2)c1	inactive
COc1cccc(C(=O)CSc2nnc(-c3cc(OC)cc(OC)c3)o2)c1	10.9 µM (active)
Cc1cc(C)c(NC(=O)CS(=O)CC(=O)Nc2ccc(F)cc2F)c(C)c1 (stereo not given)	inactive
O=C(Nc1cccc(C(F)(F)F)c1)c1ccccc1NC(=O)C1CCCCC1	inactive
O=C(Nc1ccccc1C(=O)Nc1ccc(F)cc1)c1ccco1	inactive
N#C/C(=C/c1ccc(OCc2ccccc2)cc1)C(=O)NC1CCCCC1	inactive
CC1(C)Cc2c(sc3c2c2ncnn2c2nnc(SCC(=O)NCc4ccco4)n32)CO1	7.76 µM (active)
CCc1nnc(NC(=O)CSc2nc(C)nc3c2c(=O)n(C)c(=O)n3C)s1	10.9 µM (active)
CC[n+]1ccc(/C=C/c2ccc(N(C)C)cc2)c2ccccc21	inactive
O=C(Cn1cnc2c(nnn2-c2ccc(F)cc2)c1=O)NCC1CCCO1 (stereo not given)	11 µM (active)
CCCCn1c(SCC(=O)N2CCOCC2)nc2c1c(=O)n(C)c(=O)n2C	38.9 µM (active)
CCc1ccc2n(-c3ccc(OC)cc3)c([S-])c(C(=O)Nc3cc(C)cc(C)c3)[n+]2c1	30.8 µM (active)
COc1ccc(CN2C(=O)c3cccnc3C2=O)cc1S(=O)(=O)NC1CCCCC1C (stereo not given)	15.5 µM (active)
CN(C)c1ccc(C(=S)N2CCN(S(=O)(=O)c3ccccc3)CC2)cc1	inactive
CC[N+](CC)(CCCCS(=O)(=O)[O-])CCNP1(=O)C=C(c2ccccc2)OC(c2ccccc2)=C1	34.6 µM (active)
COC(=O)c1c(N2C(=O)CC(Sc3ncccc3C(=O)O)C2=O)sc(C)c1C (stereo not given)	inactive
CC(NC(=O)c1ccccc1NC(=O)c1ccco1)C(=O)O (stereo not given)	inactive
CN(CC(=O)Nc1ccccc1Cl)C(=O)COC(=O)Cc1c(F)cccc1Cl	inactive

SMILES	Potency
CC1CCCCN1C(=O)c1ccccc1NC(=O)c1ccco1 (stereo not given)	inactive
CN1CCN(C(=O)CCc2nnc3ccc(N4CCC5(CC4)OCCO5)nn23)CC1	inactive
O=C(Nc1ccccc1C(=O)NCCc1ccccc1)c1ccco1	inactive
NS(=O)(=O)c1ccc(CCNC(=O)C2CCN(c3ncnc4c3nc3n4CCCCC3)CC2)cc1	38.9 µM (active)
COc1ccc(OC)c(CNC(=O)C2CCN(C(=O)N(C)C)CC2)c1	inactive
COC(=O)Cn1cnc2c(C#N)c3n(c2c1=O)CCCC3	30.9 µM (active)
C=C[C@@]1(C)CC(=O)[C@]2(O)[C@@]3(C)[C@@H](O)CCC(C)(C)[C@@H]3[C@H](O)[C@H](OC(C)=O)[C@@]2(C)O1	0.0488 µM (active)
O=C(CN1C(=O)c2cccc3cccc(c23)C1=O)NCCN1CCOCC1	inactive
CCc1nn(CC(=O)NCCCN2CCOCC2)c(=O)c2cc3sccc3n12	inactive
COc1cccc(CNC(=O)c2ccc(CS(=O)Cc3ccc(C)cc3)o2)c1 (stereo not given)	inactive
Cc1cc(C)nc(NS(=O)(=O)c2ccc(N3C(=O)c4ccccc4C3=O)cc2)n1	29.8 µM (active)
O=C(O)c1ccc(N=C2NC(=O)C(CO)(CO)S2)cc1	inactive
Cc1cccn2c(=O)c(/C=C3\SC(=S)NC3=O)c(NCCCN3CCOCC3)nc12	4.35 µM (active)
C=CCOc1c(Cl)cc(CNc2ccc(N(C)C)cc2)cc1OC	inactive
Cc1ccc(-c2ccc3nnc(SCC(=O)NCC4CCCO4)n3n2)cc1 (stereo not given)	inactive
O=C(Nc1ccccc1C(=O)Nc1ccccc1)c1ccco1	inactive
Cn1c(N)c(C(=O)CSc2nn(-c3ccc(F)cc3)c(=S)s2)c(=O)n(C)c1=O	21.8 µM (active)
CCN(CC)S(=O)(=O)c1ccc2c(c1)N(CC(=O)NCc1ccccn1)C(=O)CO2	34.6 µM (active)
CCC(=O)Nc1ccc(-n2nnnc2SCC(=O)NNC(=O)c2ccco2)cc1	inactive
CC1C/C(=N\NC(N)=S)c2cc(Cl)ccc2S1 (stereo not given)	inactive
